The values below come from PubChem BioAssay.

Inconclusive results are not listed. The source made the active and inactive calls.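 Rule for the calls, unless noted: active = GFP signal, as percent of the solvent control, above the screen mean plus 3 SD, about 149; inconclusive = no reading because the compound's own fluorescence upset strain identification; inactive = the rest.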

Test [1] is described as follows: yeast TOR pathway RPL19A-GFP modulators, primary screen, cell-based, S. cerevisiae, multiplex flow cytometry (AID 1862; in the data active = percent of DMSO control GFP below about 86%;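 note: lower values mimic rapamycin by blocking the RPL19A rise seen in DMSO cells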). The settings on record: S. cerevisiae RPL19A-GFP strain, flow cytometry fluorescence, 3 h; at 10 µM; stronger effect = lower value.
Test [2] in a line: modulators of MEP2-GFP levels in yeast, primary screen, S. cerevisiae, multiplex flow cytometry (AID 1867;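 active = GFP response, as percent of the DMSO control, above the screen-wide mean plus 3 SD, about 139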;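 note: median GFP channel fluorescence of barcode-gated MEP2-GFP cells measured by flow cytometry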). The settings on record: S. cerevisiae MEP2-GFP strain, 3 h, at 10 µM, stronger effect = higher value, 100% means same as DMSO wells.
A short description of test [3]: modulators of CIT2-GFP expression in yeast, primary screen, S. cerevisiae, GFP fusion, multiplex flow cytometry (AID 1870;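 active = percent response above a set limit, the screen-wide mean plus 3 SD, cut at about 130% in these data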;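 note: barcoded CIT2-GFP strain pooled with four other GFP strains with rapamycin as positive control; median GFP fluorescence per well over plate mean of DMSO wells so 100% = DMSO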). The settings on record: 3 h, at 10 µM, stronger effect = higher value.
Test [4] can be described thus: modulators of LAP4-GFP expression in yeast, primary screen, S. cerevisiae, multiplex flow cytometry (AID 1873). To be noted: 3 h, at 10 µM, stronger effect = higher value. In general terms: Flow cytometry measures light scatter and fluorescence of single cells or particles in a stream.
A short description of test [5]: modulators of AGP1-GFP expression in yeast TOR pathway, primary screen, cell-based, multiplex flow cytometry, S. cerevisiae (AID 1887;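 active = GFP signal above the screen-wide mean plus 3 SD, that is over about 124.5% of the solvent control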;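 note: AGP1-GFP fusion strain of S. cerevisiae within a five-strain barcoded multiplex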). To be noted: 3 h, at 10 µM, stronger effect = higher value.
The nature of test [6]: inhibitors of CD8+ T cell-vesicle binding, pilot screen, LFA-1/ICAM-1 modulator project, MLPCN validation set, flow cytometry (AID 2523;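 active = response below a set limit, under 55% cells CD8-positive and vesicle-bound, and CD8 cells' 90th-percentile brightness under 279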;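 for vesicle binding response: mean PE anti-B7-1 fluorescence of CD8+ cells relative to row control; 100% = QL9-loaded vesicles with DMSO vehicle in the same plate row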). The settings on record: 2C mouse CD8+ T cells, at 7 µM, stronger effect = lower value; double positive events: measured here: CD8+/vesicle+ event percentage.
Test [7] concerns the target Integrin beta-1 (Homo sapiens) + Integrin alpha-4 (Homo sapiens) (UniProt P13612+P05556). Put plainly: inhibition of HUTS-21 binding to VLA-4, pilot screen, VLA-4 allosteric modulator project, U937 cells, HUTS-21 mAb, flow cytometry, validation set (AID 2674;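 active = inhibition above 50%, about 3 SD of the validation set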;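 note: antibody binding induced by the VLA-4 ligand LDV present at three times its Kd; 0% = LDV ligand with antibody and no compound and 100% = antibody without LDV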). To be noted: HUTS-21 LIBS mAb binding, at 6.7 µM, stronger effect = higher value, binding induced by LDV ligand.
Test [8] is described as follows: superoxide lowering in aged yeast cells, pilot screen, validation compound set (AID 2706;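 active = superoxide response below 65% of plate, a cut near 3 SD across the whole screen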;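 note: yeast exposed to compound for one week at 30 degrees C before staining; 100% = mean of all compound wells on the same plate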). To be noted: S. cerevisiae aging, superoxide DHE fluorescence; at 10 µM; stronger effect = lower value.
Test [9] has as its target Beta-adrenergic receptor kinase 1 (Homo sapiens) (UniProt P25098). Put plainly: GRK2 binders displacing RNA aptamer, biochemical, validation, human GRK2, bead flow cytometry (AID 488806;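 active = aptamer binding inhibition above 30%, about 3 SD of noise from non-fluorescent compounds; inactive = inhibition at or below 30%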). The settings on record: bead-bound GRK2, FAM-aptamer displacement, at 10 µM, stronger effect = higher value.
For test [10], the target named is Beta-2 adrenergic receptor (Homo sapiens) (UniProt P07550). Description: beta2AR agonists driving receptor internalization, pilot screen, cell-based, FAP fluorogen, flow cytometry, validation set (AID 504459;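 active = percent response above 42, roughly 3 SD of non-fluorescent test compounds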;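 note: agonist-driven loss of surface beta2AR via internalization measured by FAP dye flow cytometry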). To be noted: Am2.2-beta2AR cells, FAP surface receptor flow cytometry; at 10 µM; stronger effect = higher value.
Chain of Beta-2 adrenergic receptor (Homo sapiens) (P07550 whole entry, looked up): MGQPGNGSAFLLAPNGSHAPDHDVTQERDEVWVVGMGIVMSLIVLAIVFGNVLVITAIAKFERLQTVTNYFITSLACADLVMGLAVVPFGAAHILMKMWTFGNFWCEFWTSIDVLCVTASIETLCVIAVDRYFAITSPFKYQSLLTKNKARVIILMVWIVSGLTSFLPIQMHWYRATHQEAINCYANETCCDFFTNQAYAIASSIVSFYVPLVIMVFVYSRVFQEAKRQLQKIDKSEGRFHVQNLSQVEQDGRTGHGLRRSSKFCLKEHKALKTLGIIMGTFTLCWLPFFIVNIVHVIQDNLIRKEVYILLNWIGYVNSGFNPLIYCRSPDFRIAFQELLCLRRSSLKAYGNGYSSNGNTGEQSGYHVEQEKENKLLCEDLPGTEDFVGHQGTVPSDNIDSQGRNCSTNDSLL
For test [11], the target named is AP-2 complex subunit beta (Homo sapiens) (UniProt P63010). Put plainly: inhibitors of arrestin peptide binding to AP2, pilot screen, biochemical, validation set, GST-AP2 beads, flow cytometry (AID 504541;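 active = inhibition above 54%, about 3 SD of non-fluorescent compounds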;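 note: AP2 carries R879A mutation and is captured from E. coli lysate; bead-bound FITC arrestin peptide fluorescence measuring arrestin peptide binding to AP2; 0% = DMSO wells and 100% = excess unlabeled arrestin peptide control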). The settings on record: FITC arrestin peptide, at 10 µM, stronger effect = higher value, AP2 beta2 appendage fragment, R879A mutant.
Chain of AP-2 complex subunit beta (Homo sapiens) (P63010 whole entry, looked up, the tested form may be a part, one chain of several): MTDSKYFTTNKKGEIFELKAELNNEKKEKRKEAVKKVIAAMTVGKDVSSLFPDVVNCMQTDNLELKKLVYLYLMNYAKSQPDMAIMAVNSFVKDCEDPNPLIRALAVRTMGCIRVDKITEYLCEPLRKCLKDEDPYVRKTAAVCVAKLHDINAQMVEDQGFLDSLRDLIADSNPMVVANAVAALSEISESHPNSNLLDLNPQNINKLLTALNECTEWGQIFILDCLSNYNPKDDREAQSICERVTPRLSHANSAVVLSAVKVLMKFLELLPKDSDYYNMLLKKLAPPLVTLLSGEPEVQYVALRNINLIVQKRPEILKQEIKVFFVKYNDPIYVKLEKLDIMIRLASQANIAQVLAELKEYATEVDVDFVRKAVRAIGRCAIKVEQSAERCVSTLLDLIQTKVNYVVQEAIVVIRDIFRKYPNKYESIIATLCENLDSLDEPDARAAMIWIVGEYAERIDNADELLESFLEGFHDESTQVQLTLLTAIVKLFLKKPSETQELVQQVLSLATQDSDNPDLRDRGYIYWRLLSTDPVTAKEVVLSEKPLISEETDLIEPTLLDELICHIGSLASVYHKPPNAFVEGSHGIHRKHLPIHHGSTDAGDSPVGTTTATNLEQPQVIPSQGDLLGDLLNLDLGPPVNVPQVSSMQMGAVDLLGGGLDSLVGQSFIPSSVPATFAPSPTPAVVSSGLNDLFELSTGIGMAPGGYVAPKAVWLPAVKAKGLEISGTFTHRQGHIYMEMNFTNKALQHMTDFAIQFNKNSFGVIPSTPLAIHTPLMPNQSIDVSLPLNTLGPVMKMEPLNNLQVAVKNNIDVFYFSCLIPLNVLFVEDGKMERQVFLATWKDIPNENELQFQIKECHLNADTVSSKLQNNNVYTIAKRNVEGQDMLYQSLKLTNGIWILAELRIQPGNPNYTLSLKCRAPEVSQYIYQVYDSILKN
Test [12] can be described thus: yeast V-ATPase proton transport modulators, S. cerevisiae, pHLuorin, HTS validation (AID 504600; in the data active = response above about 15%;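 note: plate controls were DMSO for no effect and reference compound for full effect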). The settings on record: S. cerevisiae pHLuorin cytosolic pH, at 10 µM, stronger effect = higher value.
The test system of test [13] is anti-desmoglein-3 scFv antibody binding to human DSG3. Description: inhibitors of anti-DSG3 scFv binding to DSG3, pilot screen, biochemical, validation compound set, bead-based, flow cytometry (AID 588368;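 active = binding below the plate cutoff, the plate median minus 3 SD, with a reading above zero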;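 note: signal is the median channel fluorescence of bead-bound GFP antibody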). To be noted: Protein G beads, DSG3-Fc, scFv-GFP binding, at 10 µM, stronger effect = lower value.
Test [14] in a line: inhibitors of fungal efflux pumps CDR1, CDR2, MDR1, pilot screen, validation compound set, multiplex, phenotypic (AID 588506;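 active = efflux inhibition above 0.42, the validation set average plus 4 SD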;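 note: Nile Red retained in cells so higher fluorescence means more efflux inhibition; 0 = negative control wells and 1 = enniatin B 25 µM full block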). The settings on record: S. cerevisiae pump-expressing triplex, Nile Red efflux flow cytometry; at 10 µM; stronger effect = higher value; the pumps come from Candida albicans.
The target in test [15] is ATP-binding cassette sub-family B member 6 (Homo sapiens) (UniProt Q9NP58). Description: ABCB6 transporter inhibitors, pilot screen, K562-ABCB6 cells, flow cytometry, validation set (AID 588550;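 active = inhibition above the screen-wide mean plus 3 SD, about 51%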;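 note: 0% = DMSO wells and 100% = benzethonium chloride 70 µM positive control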). The settings on record: K562-ABCB6 porphyrin accumulation, 1 h, at 10 µM, stronger effect = higher value.
Chain of ATP-binding cassette sub-family B member 6 (Homo sapiens) (Q9NP58 whole entry, looked up): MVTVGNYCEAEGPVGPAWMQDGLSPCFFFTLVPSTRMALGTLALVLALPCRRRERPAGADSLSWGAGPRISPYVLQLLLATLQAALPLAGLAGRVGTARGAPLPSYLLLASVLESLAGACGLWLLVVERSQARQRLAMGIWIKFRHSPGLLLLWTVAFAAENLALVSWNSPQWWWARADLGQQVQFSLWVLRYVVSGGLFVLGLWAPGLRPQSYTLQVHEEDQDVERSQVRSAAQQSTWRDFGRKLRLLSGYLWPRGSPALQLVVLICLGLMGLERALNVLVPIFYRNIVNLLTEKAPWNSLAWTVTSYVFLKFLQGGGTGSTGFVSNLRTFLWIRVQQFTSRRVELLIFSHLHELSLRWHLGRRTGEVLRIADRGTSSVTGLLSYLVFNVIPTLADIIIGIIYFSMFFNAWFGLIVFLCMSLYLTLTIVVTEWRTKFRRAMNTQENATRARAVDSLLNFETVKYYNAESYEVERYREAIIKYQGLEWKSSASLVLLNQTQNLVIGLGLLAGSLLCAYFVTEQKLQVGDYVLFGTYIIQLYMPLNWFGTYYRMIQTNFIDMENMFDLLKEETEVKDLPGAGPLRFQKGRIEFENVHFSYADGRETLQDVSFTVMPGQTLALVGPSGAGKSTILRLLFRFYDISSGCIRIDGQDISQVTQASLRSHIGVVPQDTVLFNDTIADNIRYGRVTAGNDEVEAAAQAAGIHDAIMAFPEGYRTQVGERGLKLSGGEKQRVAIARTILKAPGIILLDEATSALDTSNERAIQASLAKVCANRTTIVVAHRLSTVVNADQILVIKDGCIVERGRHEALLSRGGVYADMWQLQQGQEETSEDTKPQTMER
The nature of test [16]: promoters of myeloid differentiation in arrested cells, primary screen, cell-based, GFP/MAC1 double positive, flow cytometry, validation set (AID 588685;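 active = differentiation response of at least 50%, scaled between solvent and reference control, from cells with both markers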;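 note: compound exposure lasts four days before antibody staining and flow analysis; 0% = DMSO wells and 100% = 5 µM fulvestrant positive control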). To be noted: ER-HoxA9 marrow cells, stronger effect = higher value, normalized: vehicle 0, fulvestrant 100.

Chain of Beta-adrenergic receptor kinase 1 (Homo sapiens) (P25098 whole entry, looked up): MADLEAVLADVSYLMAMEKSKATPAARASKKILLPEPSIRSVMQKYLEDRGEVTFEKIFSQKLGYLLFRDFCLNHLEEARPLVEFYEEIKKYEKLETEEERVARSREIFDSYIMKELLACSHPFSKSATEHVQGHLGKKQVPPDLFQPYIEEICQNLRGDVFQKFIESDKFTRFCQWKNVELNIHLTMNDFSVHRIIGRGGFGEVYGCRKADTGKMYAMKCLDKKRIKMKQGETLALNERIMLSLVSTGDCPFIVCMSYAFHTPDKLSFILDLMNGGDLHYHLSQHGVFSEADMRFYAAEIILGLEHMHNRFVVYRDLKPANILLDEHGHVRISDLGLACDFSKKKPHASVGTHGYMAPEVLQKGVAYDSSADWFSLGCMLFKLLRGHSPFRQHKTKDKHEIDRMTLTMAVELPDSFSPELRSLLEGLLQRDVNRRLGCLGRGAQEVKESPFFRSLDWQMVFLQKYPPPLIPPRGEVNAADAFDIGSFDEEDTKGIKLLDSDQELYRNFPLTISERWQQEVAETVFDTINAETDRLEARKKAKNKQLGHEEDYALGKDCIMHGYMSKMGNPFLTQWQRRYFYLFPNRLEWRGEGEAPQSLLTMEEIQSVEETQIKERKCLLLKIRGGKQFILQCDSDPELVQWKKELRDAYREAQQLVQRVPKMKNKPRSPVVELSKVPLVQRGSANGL
Chain of Integrin beta-1 (Homo sapiens) + Integrin alpha-4 (Homo sapiens) (P05556 whole entry, looked up): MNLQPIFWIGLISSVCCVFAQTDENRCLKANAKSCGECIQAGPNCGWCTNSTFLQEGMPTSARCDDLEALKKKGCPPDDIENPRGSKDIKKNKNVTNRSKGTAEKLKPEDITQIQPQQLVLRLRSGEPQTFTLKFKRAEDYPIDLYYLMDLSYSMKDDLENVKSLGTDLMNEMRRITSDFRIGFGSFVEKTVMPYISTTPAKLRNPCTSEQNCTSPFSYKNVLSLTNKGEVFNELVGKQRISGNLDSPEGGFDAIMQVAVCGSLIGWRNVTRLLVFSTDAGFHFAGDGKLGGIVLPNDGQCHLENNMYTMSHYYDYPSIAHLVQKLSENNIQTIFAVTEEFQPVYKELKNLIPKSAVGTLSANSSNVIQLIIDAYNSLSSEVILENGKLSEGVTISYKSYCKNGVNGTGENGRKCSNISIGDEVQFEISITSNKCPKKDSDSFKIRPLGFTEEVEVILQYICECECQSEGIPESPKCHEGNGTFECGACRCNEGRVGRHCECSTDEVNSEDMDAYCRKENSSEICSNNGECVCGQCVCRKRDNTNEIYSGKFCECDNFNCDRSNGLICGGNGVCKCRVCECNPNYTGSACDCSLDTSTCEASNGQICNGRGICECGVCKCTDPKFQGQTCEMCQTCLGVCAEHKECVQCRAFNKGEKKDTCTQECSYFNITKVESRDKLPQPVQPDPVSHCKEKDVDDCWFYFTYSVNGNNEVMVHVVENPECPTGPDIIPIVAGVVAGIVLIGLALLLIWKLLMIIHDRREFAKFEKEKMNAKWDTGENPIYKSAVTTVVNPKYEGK
Chain of Integrin beta-1 (Homo sapiens) + Integrin alpha-4 (Homo sapiens) (P13612 whole entry, looked up): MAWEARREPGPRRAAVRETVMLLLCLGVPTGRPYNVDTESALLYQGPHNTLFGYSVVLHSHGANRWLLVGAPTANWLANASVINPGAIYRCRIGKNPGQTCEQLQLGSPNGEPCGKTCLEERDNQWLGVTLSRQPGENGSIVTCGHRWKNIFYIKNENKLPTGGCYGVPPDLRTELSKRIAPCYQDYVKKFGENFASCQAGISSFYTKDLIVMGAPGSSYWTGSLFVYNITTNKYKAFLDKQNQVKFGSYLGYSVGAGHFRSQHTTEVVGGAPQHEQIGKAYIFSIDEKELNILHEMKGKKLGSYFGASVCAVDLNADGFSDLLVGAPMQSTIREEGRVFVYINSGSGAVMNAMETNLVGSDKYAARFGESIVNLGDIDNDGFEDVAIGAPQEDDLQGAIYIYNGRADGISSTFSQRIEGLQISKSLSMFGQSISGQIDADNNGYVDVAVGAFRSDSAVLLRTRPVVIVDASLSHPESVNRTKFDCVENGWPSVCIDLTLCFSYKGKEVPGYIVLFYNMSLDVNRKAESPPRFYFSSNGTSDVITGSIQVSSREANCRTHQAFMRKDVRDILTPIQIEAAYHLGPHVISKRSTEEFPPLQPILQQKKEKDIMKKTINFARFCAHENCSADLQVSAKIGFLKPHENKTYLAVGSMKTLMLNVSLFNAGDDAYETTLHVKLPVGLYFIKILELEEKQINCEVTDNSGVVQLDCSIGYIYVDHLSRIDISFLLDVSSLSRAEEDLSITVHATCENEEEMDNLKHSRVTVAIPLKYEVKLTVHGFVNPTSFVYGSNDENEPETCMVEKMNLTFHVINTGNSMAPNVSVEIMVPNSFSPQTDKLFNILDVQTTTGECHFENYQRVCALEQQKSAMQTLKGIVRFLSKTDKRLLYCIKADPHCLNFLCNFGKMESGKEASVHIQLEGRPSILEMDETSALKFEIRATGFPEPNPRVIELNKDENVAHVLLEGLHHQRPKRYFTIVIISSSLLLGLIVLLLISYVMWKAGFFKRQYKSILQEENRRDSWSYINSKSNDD

As usually defined, the inhibition is the relative decrease from the control value, in per cent. Turning to `Cc1ncc(CN2CCC(CO)(CCc3ccccc3)CC2)s1`, the percent of DMSO control GFP in test [1] is 101% (inactive). Further, the GFP response vs DMSO in test [2] is 111% (inactive); in test [4], 102% (inactive). Further, in [3], the percent response of DMSO control was 104% (inactive). In addition, the GFP response, % of DMSO in test [5] is 110% (inactive). For the same compound, the double positive events in [6] was found to be 62.3%. The vesicle binding response in test [6] is 98.1% (inactive). Also, the results for the inhibition in [7], in [11] and in test [15] were 6.95% (inactive), -1.19% (inactive) and 6% (inactive), respectively. In test [8], the superoxide response (% of plate) is 97.2% (inactive). The aptamer binding inhibition in test [9] was 2% (inactive). Moreover, the response is -0.43% (inactive) in [10] and 0.58% (inactive) in [12]. The binding (% of control) in test [13] was 107% (inactive). Further, in test [14], the efflux inhibition (fraction of control) was -0.07 (inactive). For the same compound, the differentiation response in test [16] is -1.65% (inactive).

With `CC1(C)CC(=O)c2cn3c(nc2C1)nc1ccccc13`, in [1], the percent of DMSO control GFP was 102% (inactive). Further, the GFP response vs DMSO in [2] is 97.7% (inactive); in test [4], 99.1% (inactive). Besides, the percent response of DMSO control in test [3] was 104% (inactive). In addition, the GFP response, % of DMSO in [5] was 102% (inactive). Further, the double positive events in test [6] amounted to 55.9%. The vesicle binding response in test [6] was 104% (inactive). Also, the values for the inhibition in [7], in [11] and in [15] were 9.63% (inactive), 17% (inactive) and -6% (inactive), respectively. Besides, the superoxide response (% of plate) in test [8] was 107% (inactive). In test [9], the aptamer binding inhibition is -1% (inactive). Moreover, the response in test [10] is -25.5% (inactive); in test [12], 3.76% (inactive). Also, the binding (% of control) in test [13] is 103% (inactive). Moreover, in test [14], the efflux inhibition (fraction of control) was -0.12 (inactive). In [16], the differentiation response is -6.03% (inactive).

For the compound `O=C(O)CCCCCNC(=O)Nc1ccc2c(c1)OCCO2`, the percent of DMSO control GFP in [1] was 101% (inactive). In addition, the figures for the GFP response vs DMSO in [2] and in [4] were 115% (inactive) and 77% (inactive), respectively. Also, the percent response of DMSO control in [3] was 112% (inactive). Further, the GFP response, % of DMSO in [5] was 91.2% (inactive). In addition, the double positive events in test [6] was determined as 49.7%. For the same compound, in test [6], the vesicle binding response was 207% (inactive). The inhibition in test [7] is -12% (inactive); in [11], -7.04% (inactive); in [15], 7% (inactive). Moreover, the superoxide response (% of plate) in test [8] was 105% (inactive). Besides, in test [9], the aptamer binding inhibition was -3% (inactive). Also, the values for the response in [10] and in test [12] were -9.55% (inactive) and -4.4% (inactive), respectively. Moreover, in test [13], the binding (% of control) is 108% (inactive). For the same compound, in test [14], the efflux inhibition (fraction of control) was 0.12 (inactive). In addition, the differentiation response in test [16] is -3.28% (inactive).

For `CCO/C([O-])=N/c1c[n+](N2CCOCC2)no1`, the percent of DMSO control GFP in test [1] is 99.8% (inactive). The GFP response vs DMSO in [2] was 97.7% (inactive); in test [4], 110% (inactive). In addition, the percent response of DMSO control in test [3] is 103% (inactive). In test [5], the GFP response, % of DMSO was 106% (inactive). In test [6], this compound yielded a double positive events of 64.1%. Moreover, the vesicle binding response in [6] was 237% (inactive). Further, the inhibition in test [7] was -18.5% (inactive); in test [11] it was -14.8% (inactive); in test [15], -4% (inactive). The superoxide response (% of plate) in test [8] is 115% (inactive). For the same compound, the aptamer binding inhibition in test [9] was -1% (inactive). The response in test [10] was 9.37% (inactive); in [12], 0.46% (inactive). Further, in test [13], the binding (% of control) was 100% (inactive). In addition, the efflux inhibition (fraction of control) in test [14] was 0 (inactive). Further, in test [16], the differentiation response was -0.18% (inactive).

Turning to `N#C/C(=C\c1ccc(O)c(O)c1)C(=O)NCCCc1ccccc1`, the percent of DMSO control GFP in [1] was 102% (inactive). Further, the GFP response vs DMSO in test [2] is 101% (inactive); in test [4], 108% (inactive). Besides, in test [3], the percent response of DMSO control is 98.3% (inactive). For the same compound, the GFP response, % of DMSO in test [5] was 116% (inactive). The double positive events in [6] came to 62.1%. In addition, in [6], the vesicle binding response is 206% (inactive). Besides, the inhibition was -13% (inactive) in [7], 25.2% (inactive) in [11] and -1% (inactive) in test [15]. In addition, in [8], the superoxide response (% of plate) was 93.6% (inactive). Besides, the aptamer binding inhibition in test [9] is -1% (inactive). For the same compound, the response in test [10] is 13.4% (inactive); in [12], -4.8% (inactive). Moreover, the binding (% of control) in [13] was 103% (inactive). Moreover, the efflux inhibition (fraction of control) in test [14] was 0.08 (inactive). Further, the differentiation response in test [16] was 3.88% (inactive).
